Rows were chosen to be rich in hits. Some 2.9% of all compounds tested hit in one or more screens of this group.
PLCg1 inh – PLC-gamma1 enzyme inhibitors, primary screen, biochemical, fluorescence, purified enzyme; 1-phosphatidylinositol 4,5-bisphosphate phosphodiesterase gamma-1 (Homo sapiens), P19174; fluorogenic substrate; inhibition, % at 12.2 µM; actives 0.84% (n = 370,000)
ADAM10 inh – human ADAM10 inhibitors, primary screen, biochemical, QFRET, HTS | Disintegrin and metalloproteinase domain-containing protein 10 (Homo sapiens), O14672 | recombinant ADAM10, EDANS/DABCYL FRET peptide cleavage, 3 h | inhibition, % at 7 µM | actives 0.62% (n = 370,000) | AID 720582, 2013;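 active means inhibition above a per-campaign cutoff equal to the mean of compounds falling between control-based bounds plus 3 SD, cut at about 20% in these data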;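 further: 0% = DMSO wells while the 100% control is not disclosed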
ADAM17 inh – ADAM17 inhibitors, primary screen, biochemical, QFRET; Disintegrin and metalloproteinase domain-containing protein 17 (Homo sapiens), P78536; recombinant ADAM17, EDANS/DABCYL FRET peptide cleavage; inhibition, % at 6.95 µM; actives 0.83% (n = 370,000);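 active means inhibition above the mean of compounds lying between control limits plus 3 SD, set per campaign, cut at about 8.5% in these data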;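 further: 0% = DMSO-only wells as the low control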
Target sequence (P78536 215-824 limits assumed): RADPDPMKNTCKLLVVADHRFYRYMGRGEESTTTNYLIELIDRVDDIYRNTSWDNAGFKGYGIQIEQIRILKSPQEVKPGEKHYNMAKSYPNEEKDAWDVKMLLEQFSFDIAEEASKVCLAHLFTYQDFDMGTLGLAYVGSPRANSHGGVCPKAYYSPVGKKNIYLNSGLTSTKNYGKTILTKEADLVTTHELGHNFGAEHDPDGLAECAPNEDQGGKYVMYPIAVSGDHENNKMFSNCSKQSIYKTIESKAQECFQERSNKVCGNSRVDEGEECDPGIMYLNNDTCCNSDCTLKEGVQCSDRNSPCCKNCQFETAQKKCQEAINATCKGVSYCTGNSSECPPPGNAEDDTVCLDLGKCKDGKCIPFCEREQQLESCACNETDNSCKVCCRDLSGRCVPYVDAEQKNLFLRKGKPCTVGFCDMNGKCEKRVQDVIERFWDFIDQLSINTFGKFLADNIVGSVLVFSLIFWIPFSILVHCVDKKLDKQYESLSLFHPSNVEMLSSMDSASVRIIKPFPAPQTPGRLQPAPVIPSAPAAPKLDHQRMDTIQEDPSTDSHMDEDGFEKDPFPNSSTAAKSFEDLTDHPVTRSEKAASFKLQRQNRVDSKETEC
KLK7 zymogen act – proKLK7 zymogen activators, primary screen, biochemical, fluorescence intensity; activation, % at 7 µM; AID 652039, 2013; actives 0.9% (n = 370,000); Kallikrein-7 (Homo sapiens), P49862; purified proKLK7, EDANS-DABCYL substrate fluorescence; 100% is mature enzyme control, 0% vehicle;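 active means activation above the mean of all tested compounds plus 3 SD, computed per campaign excluding outliers beyond control limits, cut at about 13% in these data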
PLCb3 inh – human PLC-beta3 inhibitors, primary screen, biochemical, fluorescence. inhibition, % at 12.2 µM. Purified PLC-beta3, fluorogenic substrate. actives 0.18% (n = 370,000). 1-phosphatidylinositol 4,5-bisphosphate phosphodiesterase beta-3 (Homo sapiens), Q01970. AID 720704, 2013; in the data active means inhibition above about 11%;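 further: 0% = median of compound wells on plate and 100% = full blocker control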
PLCg1 ctr – PLC-gamma1 enzyme inhibitors, counter-screen for PLC-beta3 inhibitor project, biochemical, fluorescence. shares compounds with PLCg1 inh. purified PLC-gamma1, fluorogenic substrate. inhibition, % at 12.3 µM. actives 3.1% (n = 3,300). AID 743258, 2014
PLCbeta3 conf – PLC-beta3 inhibitor confirmation, biochemical, fluorescence, purified enzyme; shares compounds with PLCg1 inh; fluorogenic substrate fluorescence; inhibition, % at 12.3 µM; actives 1% (n = 3,300); AID 743261, 2014; in the data active means inhibition above about 11%
An asterisk follows results filed as active; / = no result shown. Unless noted, no stated cut-off is given here; in the data, active means inhibition above about 9.5%; inactive means the rest.

SMILES | PLCg1 inh | ADAM10 inh | ADAM17 inh | KLK7 zymogen act | PLCb3 inh | PLCg1 ctr | PLCbeta3 conf
CC(C)COC(=O)N1CCCC(c2cc(C(=O)Nc3ccccc3Cl)no2)C1 (stereo not drawn) | 1 | 4 | -1 | 0 | 1 | / | /
CC1=C(C(=O)OCc2ccc([N+](=O)[O-])cc2)N2C(=O)C(NC(=O)Cc3ccccc3)C2SC1 (stereo not drawn) | 24* | 8 | -3 | 0 | 2 | 24* | 1
Cc1ccc(NC(=O)Cn2c([N+](=O)[O-])cnc2C)cc1Cl | 2 | -5 | -3 | 0 | -1 | / | /
CC(C)Cn1c(SCC(=O)N2CCCc3ccccc32)nc2ccccc2c1=O | 11* | 11 | 4 | 0 | -1 | 1 | 1
COC(=O)c1cn(CC(=O)NCc2ccco2)c2ccccc12 | 13* | -4 | -4 | 0 | 5 | -5 | -3
COC(=O)[C@]1(CNC(C)=O)CC(=O)N(Cc2ccc(Cl)cc2)[C@@H]1c1ccc(OC)cc1 | 11* | 4 | 6 | 1 | 1 | -9 | -4
CC(=O)N(C(C)=O)N1C(=O)C2C3c4ccccc4C(c4ccccc43)C2C1=O (stereo not drawn) | 13* | -1 | 6 | 0 | 12* | -3 | 1
COC(=O)[C@]12C[C@H](CC(=O)N3CCOCC3)C(=O)N(Cc3cccc4ccccc34)C1=C[C@H](COCc1ccccc1)O[C@@H]2C | 0 | 6 | -1 | 1 | -1 | / | /
Cc1cccc(Nc2nc(N)nc(N)c2N=O)c1 | 4 | -4 | 2 | 0 | 5 | / | /
CCCCN1CN2Cc3cc(OC)ccc3C2CS1(=O)=O (stereo not drawn) | -9 | -27 | -8 | -1 | -10 | / | /
CC(/C=C/c1ccccc1)=N/NC(=O)Cn1nnc(N)n1 | 0 | -6 | -5 | -1 | -6 | / | /
CC1=C(C(=O)OC(C)C)C(c2cccc([N+](=O)[O-])c2)n2c(cc(=O)[nH]c2=S)N1 (stereo not drawn) | 9.7* | 14 | 7 | 0 | 3 | -2 | 0
N/C(Cc1ccc(Cl)c(Cl)c1)=N\OC(=O)c1cccs1 | 9 | -3 | 3 | 1 | 12* | 3 | 10
COc1ccc(CNS(=O)(=O)c2ccc(S(=O)(=O)N3CCCCC3)cc2)cc1 | 11* | 7 | 5 | 0 | 5 | -4 | -1
O=C(O)CS(=O)CC(=O)Nc1cccc(C(F)(F)F)c1 (stereo not drawn) | 20* | 2 | 1 | 1 | 2 | 25* | -2
C[C@]12CCC(O)CC1=CCC1C2CC[C@]2(C)/C(=N\NC(N)=S)CCC12 (stereo partly drawn) | 12* | 5 | 2 | 0 | -3 | -3 | -1
O=C(CC1CCCCC1)NCc1ccccc1Cl | 5 | 0 | 0 | 1 | -4 | / | /
O=C(NC1=C(Nc2ccc(Cl)cc2)C(=O)c2ccccc2C1=O)c1ccccc1 | 5 | 4 | 0 | 0 | 5 | / | /
O=C(CCn1cnnn1)N1CCCC(Nc2ccc(F)cc2)C1 (stereo not drawn) | -2 | -3 | -4 | -1 | -10 | / | /
C=CC[C@H](CC(=O)N(CCO)Cc1ccccc1)C(=O)NC[C@H](OC(=O)[C@@H](CC=C)Cc1ccc(F)cc1)c1ccccc1 | 4 | 0 | -3 | 1 | 0 | / | /
O=C(CNC(=O)c1cnccn1)Nc1ccc(F)c(F)c1F | 11* | 8 | 4 | 0 | 5 | -3 | 2
O=C(CC1SC(=Nc2ccccc2)N(CCO)C1=O)Nc1ccccc1 (stereo not drawn) | 2 | 2 | 0 | 0 | 4 | / | /
O=C(c1ccc(-c2nnc(Nc3cccc(Cl)c3)c3ccccc23)cc1)N1C[C@H]2C[C@H](C1)c1cccc(=O)n1C2 | -55 | 10 | 7 | 3 | -66 | / | /
COc1ccc(CCN2CC(C(=O)N(C)CC(=O)Nc3ccc(F)c(F)c3F)CC2=O)cc1OC (stereo not drawn) | 11* | -13 | -1 | 0 | -1 | -4 | -1
CCOc1ncccc1C(=O)Nc1cccc(Cl)c1Cl | -2 | -10 | -4 | -1 | 0 | / | /

Compound activity: PubChem, The Scripps Research Institute Molecular Screening Center
